Sampled rows, rich in hits. Any-hit rate of the full collection: about 1.6%.
KCNQ2 pot = potentiators of rat KCNQ2 potassium channel. O88943. CHO-K1 KCNQ2, FluxOR thallium flux fluorescence; active compounds read high. B-score at 10 µM. hit rate 0.54% among 310,000. AID 2239;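 active = fluorescence ratio B-score at least 3 SD of library B-scores, with initial fluorescence B-score within 3 of them, cut at about 5.3 in these data; same plate scores as AID 2156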;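 also: B-score of peak minus minimum over baseline fluorescence ratio after K+ and Tl+ stimulus; positive B-score means potentiation of KCNQ2 with more thallium influx and brighter signal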
KCNQ2 inh = inhibitors of rat KCNQ2 potassium channel | CHO-K1 KCNQ2, FluxOR thallium flux, 20 min; active compounds read low | B-score at 10 µM | hit rate 1.1% among 310,000;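 active = fluorescence ratio B-score at most minus 3 library SDs, with starting brightness B-score within 2 library SDs, cut at about -5.5 in these data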
KCNQ2 inh conf = rat KCNQ2 channel inhibition, confirmatory screen | shares compounds with KCNQ2 inh | hit rate 57% among 1,000 | activity change, negative = inhibition, % at 10 µM | KCNQ2-expressing cells, thallium flux; active compounds read low
KCNQ1 spec = human KCNQ1 activity in KCNQ2 inhibitor specificity screen; shares compounds with KCNQ2 inh; KCNQ1-expressing cells, FluxOR thallium flux fluorescence; active compounds read low; activity change, negative = inhibition, % at 10 µM; hit rate 15% among 1,000; AID 493026;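 active = activity change at least 3 SD of negative controls below their mean in both duplicate wells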;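 also: CHO cells stably transfected with KCNQ1 and depolarized by potassium stimulus; peak minus minimum fluorescence over baseline after thallium addition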
Target sequence (P51787 whole entry, looked up): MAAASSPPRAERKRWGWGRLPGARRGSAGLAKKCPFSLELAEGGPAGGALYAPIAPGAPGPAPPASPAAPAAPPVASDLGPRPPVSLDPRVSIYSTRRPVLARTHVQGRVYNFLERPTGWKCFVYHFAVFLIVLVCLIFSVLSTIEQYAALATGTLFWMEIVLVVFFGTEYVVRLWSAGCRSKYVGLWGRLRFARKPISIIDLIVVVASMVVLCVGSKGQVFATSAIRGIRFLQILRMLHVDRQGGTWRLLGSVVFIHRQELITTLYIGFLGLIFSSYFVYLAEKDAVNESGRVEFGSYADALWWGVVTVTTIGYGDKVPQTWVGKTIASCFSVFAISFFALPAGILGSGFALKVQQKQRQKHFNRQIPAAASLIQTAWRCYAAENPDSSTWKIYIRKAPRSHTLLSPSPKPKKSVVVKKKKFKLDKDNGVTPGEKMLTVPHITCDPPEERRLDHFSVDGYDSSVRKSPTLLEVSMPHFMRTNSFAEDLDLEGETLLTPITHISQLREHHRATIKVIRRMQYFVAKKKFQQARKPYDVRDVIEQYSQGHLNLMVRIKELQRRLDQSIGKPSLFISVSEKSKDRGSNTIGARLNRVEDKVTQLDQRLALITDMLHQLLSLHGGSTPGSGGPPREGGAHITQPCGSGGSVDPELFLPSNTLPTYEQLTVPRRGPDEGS
CHO Tl ctr = activity in parental CHO cells lacking KCNQ2. hit rate 14% among 1,000. activity change, % at 10 µM. shares compounds with KCNQ2 inh. thallium flux counter-screen; active compounds read low
KCNQ2 inh confirm = rat KCNQ2 inhibition confirmed by electrophysiology; hit rate 49% among 550; shares compounds with KCNQ2 inh; calls only at 10 µM; AID 588531; KCNQ2-expressing cells, automated patch clamp current
Of the large screens only hits and unclear results are named; the others gave an inactive call (follow-up assays come after a bar, where shown). Unless noted, no rule for the calls is given here.

CCCNCc1cc(Br)ccc1OCC(=O)NCCc1ccccc1	none
Cc1ccc(-c2nc3ccc(Cl)cc3n2OC(C)C(=O)O)cc1 (configuration not stated)	none (no result: KCNQ2 pot)
O=C(N/C(=C\c1ccco1)C(=O)N1CCOCC1)c1ccc([N+](=O)[O-])cc1	none
Clc1cccc(Cl)c1CSc1cc2c(nn1)-c1ccccc1CC2	KCNQ2 inh -8.5 | KCNQ2 inh conf inactive | KCNQ1 spec inactive | CHO Tl ctr inactive
CCOC(=O)N1CCN(C(=O)CCCn2nnnc2CN2CCC(C)CC2)CC1	none
COc1ccc(-c2noc(-c3ccccc3-c3ccccc3)n2)cc1OC	KCNQ2 inh -8.9 | KCNQ2 inh conf inactive | KCNQ1 spec inactive | CHO Tl ctr inactive
CN(C)S(=O)(=O)n1cc(/C=C(\NC(=O)c2ccccc2)C(=O)N2CCCC2)c2ccccc21	none (no result: KCNQ2 pot)
N=C1S/C(=C\c2ccco2)C(=O)N1c1ccc2c(c1)OCO2	none (no result: KCNQ2 pot)
COc1ccc(N2Cc3ccccc3/C2=N\C(=O)Nc2ccccc2)cc1	KCNQ2 inh -7.1 | KCNQ2 inh conf -28% | KCNQ1 spec inactive | CHO Tl ctr inactive | KCNQ2 inh confirm active
COc1cccc(NC(=O)C(NC2CCCC2)c2ccccc2)c1 (configuration not stated)	none (no result: KCNQ2 pot)
COc1cc(C(=O)Nc2c(C)cc(C)cc2C)c(Br)c(OC)c1OC	KCNQ2 inh -8.77 | KCNQ2 inh conf inactive | KCNQ1 spec inactive | CHO Tl ctr inactive
CC(C)C(=O)N1CCN(c2ccccc2NC(=S)NC(=O)c2ccco2)CC1	none
CN(c1ccccc1)S(=O)(=O)c1cccc(NC(=O)c2ccc3ncsc3c2)c1	KCNQ2 inh -7.42 | KCNQ2 inh conf inactive | KCNQ1 spec inactive | CHO Tl ctr inactive
CC(C)c1ccc(/C=N/NC(=O)c2cccc(Cl)c2)cc1	none (no result: KCNQ2 pot)
CCOC(=O)Cc1c(C)nc(Cc2ccc(OC(C)C)cc2)[nH]c1=O	none
COc1ccc(-c2c[n+](CC(=O)c3ccccc3)c3n2CCCCC3)cc1	none (no result: KCNQ2 pot)
CC(C)(C)NC(=O)Nc1nnc(SCC(=O)NC2CCCCC2)s1	none (no result: KCNQ2 pot)
O=C(CSCCO)Nc1ccc([N+](=O)[O-])cc1	none
COc1cc(NC(=O)c2cc3cccc(OC)c3o2)cc(C(=O)Nc2cccc(C(F)(F)F)c2)c1	KCNQ2 inh -7.6 | KCNQ2 inh conf inactive | KCNQ1 spec inactive | CHO Tl ctr inactive
Cc1ccccc1NC(=O)c1c(-c2ccccc2)noc1C	KCNQ2 inh -9.5 | KCNQ2 inh conf inactive | KCNQ1 spec inactive | CHO Tl ctr inactive
CC(C)CNC(=O)C(=O)NCC1CCCN1S(=O)(=O)c1cccs1 (configuration not stated)	none (no result: KCNQ2 pot)
COc1ccc(NC(=O)N/C=C/c2ccco2)cc1	none
Cc1ccc(S(=O)(=O)N(CC(=O)NCC2CCCO2)Cc2ccc(F)cc2)cc1 (configuration not stated)	none (no result: KCNQ2 pot)
CCN(CCn1cccn1)C(=O)C1CCC(=O)N(CC2CCCCC2)C1 (configuration not stated)	none (no result: KCNQ2 pot)
CC(=O)N(C(C)=O)n1c(C)nc2sc3c(c2c1=O)CCCC3	none
CCOc1ccc(-c2cnc(NCc3cccc4ccccc34)n2CCOC)cc1	KCNQ2 inh -9.71 | KCNQ2 inh conf inactive | KCNQ1 spec inactive | CHO Tl ctr inactive
O=C(CN1CCN(C(=O)C2CCCO2)CC1)Nc1ccc(Br)cc1 (configuration not stated)	none
CCCCn1c(N)c(N(CCOC)C(=O)COc2ccc(OCC)cc2)c(=O)[nH]c1=O	none
CN1C=CC=C/C1=C1\SC(=S)N(N)C1=O	none (no result: KCNQ2 pot)
CN1/C(=C\C(=O)c2cncc(Br)c2)C(C)(C)c2ccccc21	KCNQ2 inh -8 | KCNQ2 inh conf -40% | KCNQ1 spec -43% | CHO Tl ctr -37% | KCNQ2 inh confirm inactive
COc1cc(C(CC(=O)Nc2cccc(C)n2)N2Cc3ccccc3C2=O)cc(OC)c1OC (configuration not stated)	none
Cc1ccccc1NC(=O)c1c2c(nc3ccccc13)CCC2	KCNQ2 inh -6.9 | KCNQ2 inh conf inactive | KCNQ1 spec inactive | CHO Tl ctr inactive
COc1ccc(Br)cc1CN(C)C(=O)c1ccccc1OCc1c(C)noc1C	KCNQ2 inh -8.57 | KCNQ2 inh conf inactive | KCNQ1 spec inactive | CHO Tl ctr inactive
O=S(=O)(c1ccc2nc(N3CCN(c4ccccc4)CC3)ccc2c1)N1CCCCC1	none
COc1ccc(-c2nc(C(=O)NCC3CCCO3)cc3c2[nH]c2ccccc23)cc1 (configuration not stated)	none (no result: KCNQ2 pot)

Source: PubChem
